Assay outcomes from PubChem BioAssay.
HEK cytotox: kills HEK 293 cells; HEK 293 viability, ATP luminescence (CellTiter-Glo), 48-72 h; Potency, µM (doses to about 115 µM), without a hit: at the top dose activity change, negative = cytotoxicity, most hits filed as inhibitors; 6.6% of 94,000 active; further: nearly all actives have a fitted effect of over 60% in size
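Luminescence from cellular ATP, measured with CellTiter-Glo, indicates HEK 293 viability. Cells plated at 250 cells/well are treated with compound for 48 or 72 hr at 37 degree Celsius before reagent addition.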
FLuc inh: blocks purified firefly luciferase enzyme activity. P08659. purified P. pyralis luciferase, luminescence, biochemical. Potency, µM (series often up to 115 µM), hits mostly inhibitors. 2.5% of 76,000 active. AID 1347043; further: nearly all actives have a fitted effect of over 65% in size
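Cell-free enzyme assay, 10nM P. pyralis luciferase, luciferin and ATP each at 10uM. Inhibition profiled over a 6-point titration, read as luminescence.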
NIH3T3 tox: kills NIH 3T3 cells; NIH 3T3 viability, CellTiter-Glo ATP luminescence, 48-72 h; Potency, µM (top dose mostly 96.7 µM), without a hit: at the top dose activity change, negative = cytotoxicity, actives largely listed as inhibitors; AID 1345082; 4.3% of 94,000 active; further: nearly all actives have a fitted effect of over 55% in size
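Cytotoxicity was measured by CellTiter-Glo ATP luminescence after 48 or 72 h compound exposure at 37 °C. Mouse NIH 3T3 fibroblasts were seeded at 400 cells/well and dosed by 23 nL pin transfer.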
hNpr1 antagonist: blocks ANP-stimulated signaling of human Npr1 receptor. P16066. HEK293 hNpr1 GloSensor cGMP, ANP-stimulated luminescence. Potency, µM (highest dose often 46.3 µM), inactives show at the highest dose activity change, negative = inhibition, actives largely listed as inhibitors. 1.6% of 76,000 active. AID 1347048; calls by dose curve; further: nearly all actives have a fitted effect of over 60% in size
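HEK293 cells stably expressing human Npr1 and cGMP GloSensor pGS-40F, loaded 2 h with 2% GloSensor reagent, given compound 30 min at room temperature. Luminescence read before and 20 min after 0.1 nM hNppA.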
The depositor's hits bear a star; i = inactive; ? = inconclusive; . = no result shown; ! = not active in a repeat; [ ] = remark or other dose. A selection: hits, their analogues and other compounds. The true share with any hit is near 11%. Unless noted, the call rests on the fitted dose curve; in most records, active means well fitted curve in the direction sought with a large enough effect; inconclusive means small, poorly fitted or top-dose-only effect, or another doubt; inactive means no such curve, though single readings can be large; an effect the other way counts as inactive or inconclusive. On the % scale 0 is the no-effect control and ±100 the full control effect; potency means the concentration at half of the fitted maximal effect.

SMILES | HEK cytotox | FLuc inh | NIH3T3 tox | hNpr1 antagonist
O=C(C1CCCC1)N1CC2(CCN(C3CCCCC3)C2)Cc2ccccc21 (centres undefined) | 44.7µM* | . | ? | .
O=c1n(-c2ccc(Cl)cc2)nc2n1CCN(Cc1ccc(F)cc1)C2 | 39.8µM* | . | 28.2µM* | .
COc1ccccc1CNC(=O)c1cc2cn(C(C)C)cc2s1 | ? | i | -25.2% | ?
Cn1ncc2c(C(=O)NC3CCCCCC3)cc(C(C)(C)C)nc21 | 35.5µM* | . | ? | .
Cc1ncsc1CN1CCC[C@H]1C(=O)N1CCCCCCNC(=O)CC1 | -10.6% | ? | -22.7% | -0.4%
O=C(CCc1c[nH]c2ccccc12)N1CCC[C@H](n2c(=O)n(CC3CC3)c3cccnc32)C1 | 79.4µM* | i | ? | -2.7%
CC(=O)NC1(C)CCN(Cc2ccccc2-c2ccc3c(ccn3C)c2)C1 (centres undefined) | 100µM* | i | 89.1µM* | 0.5%[70.6 µM]
Cc1ccc(C(CC(=O)N2CCCCC2)c2cn(C)c3ccccc23)cc1 (centres undefined) | 50.1µM* | i | ? | -17.6%
COc1ccc(CCNC(=O)c2cc3n(n2)CC(c2ccc(Cl)cc2)OC3)cc1OC (centres undefined) | 44.7µM* | i | ? | ?
COc1ccccc1Nc1ccnc(N2CCC(NC(=O)Cc3cccc(Cl)c3)CC2)n1 | ? | . | 31.6µM* | .
O=C(Nc1ccc(Cl)cc1)NC1CCN(c2nc3ncccc3o2)C1 (centres undefined) | 1.8% | . | -29.9% | .
CSCCNC(=O)c1cc(Br)cn2ccnc12 | -24.5%[172 µM] | 44.7µM*! | -13.1%[138 µM] | 10.5%[70.6 µM]
CN(Cc1ccccc1)Cc1cc(C[C@@H]2C[C@H](NC(=O)C3CCC3)C2(C)C)no1 | 35.5µM* | i | ? | ?
Cc1nc2c(c(N3CCCC(COc4cccc(F)c4)C3)n1)CCNCC2 (centres undefined) | 22.4µM* | i | ? | -5.2%
COc1cccc(-c2cc(C(=O)N3CCC(Cc4ccccc4)CC3)c3cnn(C)c3n2)c1 | 44.7µM* | . | ? | .
Cc1nn(-c2ccccc2)c2c1C(C(C)C)N(C1CCN(C(=O)C3CC3)CC1)C2=O (centres undefined) | -19.4% | . | -27.7% | .
O=C(NCc1ccc(F)cc1)c1cc2n(n1)CC(c1ccc3c(c1)OCO3)OC2 (centres undefined) | ? | i | ? | 0.0%
COc1ccccc1Oc1c(CCC(=O)NCc2ccccc2)c(C)nn1-c1ccc(F)cc1 | ? | i | ? | -24.4%
CCc1ccc(CNC(=O)CCC2CCCN(S(=O)(=O)c3ccccc3C)C2)cc1 (centres undefined) | 39.8µM* | i | ? | -25.7%
Cn1ncc2c(C(=O)N3CCC(Cc4ccccc4)CC3)cc(-c3ccccc3C(F)(F)F)nc21 | 39.8µM* | . | 28.2µM* | .
CCN1c2cc(C(=O)Nc3cccc(C)c3)ccc2C(=O)N2CCCCCC21 (centres undefined) | ? | i | ? | -2.3%
Cn1c([C@H]2CCN(Cc3ccc(F)c(F)c3)C2)nc2ccccc21 | 50.1µM* | i | ? | -15.8%[70.6 µM]
O=C1CC2(CCN(c3cnc4ccccc4n3)CC2)CN1CCCc1ccccc1 | 35.5µM* | i | ? | ?
CC(C)C(=O)N1CCCC1Cc1noc(Cc2ccccc2)n1 (centres undefined) | -7.4% | . | -20.7% | .
O=C1COc2ccc(-c3cn[nH]c3)nc2CN1Cc1ccccc1 | ? | i | 28.2µM* | -7.6%[70.6 µM]
SMILES | HEK cytotox | FLuc inh | NIH3T3 tox | hNpr1 antagonist
O=C(NCc1cccc(Cl)c1)c1cc(-c2cc(Cl)cc(Cl)c2)c2nncn2n1 | -14.7% | . | -29.2% | .
O=C(Nc1cccc(-c2nnc3n2CCCC3)c1)C1CC1 | 5.5% | i | -10.6% | 5.4%
O=C(N1CCC2(CC1)CC(N(Cc1ccccc1)C1CC1)CCO2)C1(c2ccccc2)CC1 (centres undefined) | 39.8µM* | i | 44.7µM* | ?
O=c1cc(N2CCOCC2)oc2c(-c3cccc4[nH]ccc34)nccc12 | ? | i | 8.91µM* | 6.9%[70.6 µM]
COCCOc1ccc2c(n1)CCN(C(=O)COc1ccccc1)C2 | -15.5% | i | -19.0% | -12.6%
CCN1CCC2(Cc3ccccc3CN(C(=O)c3c(C)noc3C)C2)C1 (centres undefined) | 4.4% | . | 0.5% | .
CC(=O)NCCNC[C@@H]1C=C(C)[C@H](Cc2nnc(-c3ccccc3)o2)C[C@H]1C(C)C | 56.2µM* | i | 89.1µM* | 1.2%[70.6 µM]
Cc1noc(C)c1-c1cc2c(c(-c3ccc(CO)cc3)c1)C(=O)N(C)C2 | ? | i | 79.4µM* | 4.4%[70.6 µM]
Cc1ccsc1-c1[nH]nc2ncc(-c3cccc(CO)c3)nc12 | 79.4µM* | ? | ? | -5.8%[70.6 µM]
CNC(=O)c1cc(C2CC2)nc2c1c(C1CCN(C(=O)c3cccc(OC)c3)C1)nn2C (centres undefined) | 79.4µM* | . | ? | .
O=C(NC1CN(c2ccnc3ccnn23)C1)c1ccncc1 | -8.7%[172 µM] | . | -11.6%[138 µM] | .
O=C(C1CCC1)N1CCC(c2nc(-c3ccc4nc[nH]c4c3)no2)CC1 | ? | i | ? | -2.5%
Cc1ccc(C)c(Cn2ccn3nc(-c4ccc(F)cc4)c(CO)c3c2=O)c1 | 35.5µM* | i | ? | ?
O=C(Nc1ccccc1)c1cnc(-c2ccc(F)cc2)nc1-c1ccncc1 | 14.7% | i | ? | -22.2%
CC(=O)N1CCCC(C(=O)N2CCCC(c3nc4ccncc4[nH]3)C2)C1 (centres undefined) | 1.6% | . | -1.6% | .
CN1C[C@@H](NC(=O)CC(C)(C)CC(=O)O)C[C@H]1c1nc(-c2ccc3c(c2)OCO3)no1 | 2.0%[172 µM] | 50.1µM* | -0.5%[174 µM] | 4.2%[70.6 µM]
O=C(Cc1ccc(Cl)cc1)N1CCC2(CC1)NC(=O)N(c1ccccc1Cl)N2 | 89.1µM* | i | 39.8µM* | -1.4%
CCN(CC)C(=O)[C@@H]1C[C@H](NC(=O)c2ccc[nH]2)CN1Cc1ccncc1 | -22.1% | i | ? | 11.5%
Cc1ccc(C2=NC3(CCN(C(=O)c4ccc5c(c4)OCO5)CC3)ON2)cc1 | ? | 35.5µM* | -17.7% | -22.4%
CC(C)(C)OC(=O)N1CCCC(n2c(=O)[nH]c3cccnc32)C1 (centres undefined) | -18.9%[172 µM] | i | -4.9%[138 µM] | 21.9%[70.6 µM]
O=C(O)C1CCc2sc(C(=O)N3CCCCCC3)cc2C1 (centres undefined) | 0.2% | 15.8µM* | ? | 4.8%
